# Assay results from article PMC5540273 (PLoS ONE, 2017).
# Legend:
# Conditions in all cases: concentration: 1 μM,replicates: in singlicate; n = 1
# CLK2 = tested on: CLK2
# CLK3 = tested on: CLK3
# CLK4 = tested on: CLK4
# CSF1R-autoinhibited = tested on: CSF1R-autoinhibited
# CSF1R = tested on: CSF1R
# CSK = tested on: CSK
# CSNK1A1L = tested on: CSNK1A1L
# CSNK1A1 = tested on: CSNK1A1
# CSNK1D = tested on: CSNK1D
# CSNK1E = tested on: CSNK1E
# 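Further: KINOMEscan kinase panel screen.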
SMILES,%Inh (CLK2) [%],%Inh (CLK3) [%],%Inh (CLK4) [%],%Inh (CSF1R-autoinhibited) [%],%Inh (CSF1R) [%],%Inh (CSK) [%],%Inh (CSNK1A1L) [%],%Inh (CSNK1A1) [%],%Inh (CSNK1D) [%],%Inh (CSNK1E) [%]
Cc1ccc(Nc2ccnc(Nc3ccc4c(c3)CS(=O)(=O)C4)n2)cc1O.Cl [GW579362],16,82,81,76,97.5,48,8,0,3,21
COc1ccc(Nc2nccc(N3CCC(NC(=O)c4cccc(C#N)c4)C3)n2)cc1 (stereo not drawn) [GSK1379730],0,5,21,24,0,0,11,0,29,27
CS(=O)c1ccc(-c2coc3ccc(-c4n[nH]c(=O)o4)cc23)cc1 (stereo not drawn),25,3,33,10,4,0,7,7,0,0
Cc1cccc2c(-c3ccncc3)c(-c3ccc(F)cc3)nn12.Cl [GW461487],0,3,0,4,0,0,22,51,93.3,84
Cn1ccc2ncnc(Oc3ccc(NC(=O)Nc4cncc(C(F)(F)F)c4)c(Cl)c3)c21,7,0,7,0,99.4,0,0,0,0,0
Nc1nccc(-c2ccc3c(N)n[nH]c3c2)n1 [GSK1034945],88,44,95.3,0,0,0,5,0,17,29
O=C(Nc1ccc(Oc2ccc3nc(NC(=O)C4CC4)cn3n2)c(F)c1)c1cccn(-c2ccccc2)c1=O,0,0,0,0,100,0,15,39,0,0
Cn1ccc2ncnc(Oc3ccc(NC(=O)Nc4cnn(C(C)(C)C)c4)c(Cl)c3)c21,12,5,9,28,99.9,0,0,0,0,2
Cc1n[nH]c2cc(Nc3ccnc(Nc4cccc(CN5CCOCC5)c4)n3)ccc12 [GW682569],3,11,0,68,87,27,0,0,10,19
Cc1ccc2c(-c3ccnc(Nc4ccc(C(F)(F)F)cc4)n3)cnn2n1 [GW819776],72,31,67,0,11,0,0,7,31,19
O=C(Nc1n[nH]c2cc(-c3ccco3)ccc12)C1CC1 [SB-737447],22,19,0,0,0,10,0,18,0,0
CC(C(=O)NC1CCN(c2ccnc(Nc3ccc(F)cc3)n2)C1)c1ccc(Cl)cc1 (stereo not drawn) [GSK1379713],0,0,8,0,0,0,3,22,0,3
CS(=O)(=O)c1cccc(CNc2nc(Nc3ccc4c(c3)[C@@H]3C[C@@H]4CNC3=O)ncc2C(F)(F)F)c1,6,0,0,22,5,0,0,0,0,0
CSc1nccc(-c2c(-c3ccc(F)cc3)ncn2CCCN2CCOCC2)n1.Cl [SB-217146],0,0,18,0,0,0,0,6,54,10
CC(C)S(=O)(=O)N1CCN(Cc2ccc3c(c2)nc(NC(=O)c2ccsc2)n3C[C@H](O)c2ccccc2)CC1 [GW635815],91.9,79,95.5,45,68,13,68,60,56,71
O=C(Nc1cccc(Oc2ccc3nccn3n2)c1)Nc1cccc(C(F)(F)F)c1,0,0,0,0,99.8,12,3,0,2,11
CN(c1ccccc1CNc1nc(Nc2ccc3c(c2)CC(=O)N3)ncc1C(F)(F)F)S(C)(=O)=O,84,23,84,2,17,3,9,19,0,1
C[C@@H](Oc1cc(-n2cnc3cc(-c4ccncc4)ccc32)sc1C(N)=O)c1ccccc1Cl [GSK479719],28,5,68,0,29,0,15,0,17,8
Cc1cccc(-c2nc(Nc3ccncc3)c3sccc3n2)n1 [GW869641],15,23,22,42,10,7,17,65,90,94.9
COc1cc(Nc2nccc(N3CCC(NC(=O)c4cccc(C#N)c4)C3)n2)cc(OC)c1OC (stereo not drawn) [GSK1379751],0,0,0,14,28,0,0,0,0,8
COc1cc2c(Nc3ccc(NC(=O)c4ccccc4)cc3)ncnc2cc1OCCCN1CCOCC1 [GSK301329],0,100,6,0,18,4,9,7,3,59
O=C(NOCC1CC1)c1cc(Br)c(F)c(F)c1Nc1ccc(I)cc1Cl,9,0,0,0,0,0,0,1,0,0

SMILES,%Inh (CLK2) [%],%Inh (CLK3) [%],%Inh (CLK4) [%],%Inh (CSF1R-autoinhibited) [%],%Inh (CSF1R) [%],%Inh (CSK) [%],%Inh (CSNK1A1L) [%],%Inh (CSNK1A1) [%],%Inh (CSNK1D) [%],%Inh (CSNK1E) [%]
CC(=O)Nc1ccc(-c2cc3ncnc(SCC(=O)O)c3s2)cc1,53,9,32,41,48,12,5,33,4,0
CCCC(=O)Nc1n[nH]c2ncccc12 [SB-601436],0,22,0,0,0,8,4,0,0,2
O=C1NCCc2[nH]c(-c3ccncc3)cc21,94.8,32,94.6,0,5,10,73,95.7,96.6,98.1
COC(=O)c1cccc(NC(=O)NC2CCN(c3ccnc(Nc4cc(OC)c(OC)c(OC)c4)n3)C2)c1 (stereo not drawn) [GSK1379767],0,0,8,34,26,0,0,28,0,13
OCCn1cc(-c2cnc3nnn(Cc4ccc5ncccc5c4)c3n2)cn1,0,0,0,25,0,33,0,15,0,0
C[C@@H](Oc1cc(-n2cnc3cc(-c4cnn(C)c4)ccc32)sc1C(N)=O)c1ccccc1Cl [GSK580432],23,23,34,0,80,3,1,7,0,0
C[C@@H]1CCN(C(=O)N2CCCC2)C[C@@H]1N(C)c1ncnc2[nH]ccc12,8,0,24,0,0,0,0,27,0,13
Cc1ccc(CC(=O)N2CCc3cc(-c4cn(C)c5ncnc(N)c45)ccc32)cc1 [GSK2634758],0,0,0,21,79,100,14,0,16,66
CCn1c(-c2nonc2N)nc2cncc(Br)c21 [SB-738004],77,9,37,95.1,5,11,0,12,13,19
Cl.Cl.NC[C@H](CC1CCCCC1)NC(=O)c1ccc(-c2ccnc3[nH]ccc23)s1 [GSK1581428],82,63,90,0,85,0,69,77,80,82
C[C@@H](Oc1cc(-n2cnc3ccc(-c4ccncc4)cc32)sc1C(N)=O)c1ccccc1Cl [GSK483724],83,37,97.1,0,14,11,17,0,28,44
CCN1CCN(CCCC(=O)Nc2n[nH]c3nc(-c4ccc(O)cc4)c(Br)cc23)CC1 [SB-731579],8,66,45,0,0,0,0,5,0,0
CS(=O)(=O)Nc1ccc(-c2ccnc3[nH]ccc23)cc1 [GSK993273],94.8,58,96.3,0,32,0,21,5,20,33
C[C@@H]1CNc2c(sc3ccc4nc(-c5ccncc5)ccc4c23)C(=O)N1,94,32,81,3,8,19,66,95,34,29
NC(=O)c1ccc(-c2cc3ncnc(SCC(=O)O)c3s2)cc1,52,10,87,37,5,0,0,0,3,0
O=c1[nH]cc(-c2ccc(O)cc2)c2sc(-c3ccncc3)cc12 [GSK1033723],67,19,95.9,2,25,5,13,57,41,46
Cl.c1ccc(Oc2ccc(Nc3ccnc4cc(-c5ccc(CN6CCNCC6)o5)ccc34)cc2)nc1 [GW567142],0,15,0,0,43,72,0,0,16,40
c1ccc(Oc2ccc(Nc3ccnc4ccc(-c5ccccn5)cc34)cc2)cc1 [GW407034],0,19,0,0,9,6,13,0,14,36
CNC(=O)c1ccccc1Nc1nc(Nc2cccc(CS(C)(=O)=O)c2)ncc1C.O=CO [GSK1520489],94.6,86,98.9,90,99.8,95.1,63,46,25,20
CN1CCN(CCCNc2nccc(-c3c(-c4ccc(F)cc4)nn4cc(C(N)=O)ccc34)n2)CC1 [GW622475],0,0,12,0,22,11,52,95.7,97.4,99.7
Cl.Nc1n[nH]c2cc(-c3ccccn3)ccc12 [GSK2189892],0,18,31,0,8,0,0,0,0,21
Cc1ccn2nc(-c3ccc(F)cc3)c(-c3ccncc3)c2c1.Cl [GW457859],0,1,55,25,9,0,35,92.5,96.3,99.6

SMILES,%Inh (CLK2) [%],%Inh (CLK3) [%],%Inh (CLK4) [%],%Inh (CSF1R-autoinhibited) [%],%Inh (CSF1R) [%],%Inh (CSK) [%],%Inh (CSNK1A1L) [%],%Inh (CSNK1A1) [%],%Inh (CSNK1D) [%],%Inh (CSNK1E) [%]
Cc1ccc(C(=O)Nc2ccc(Oc3ccc4nc(NC(=O)C5CC5)cn4c3)c(F)c2)c(=O)n1-c1ccccc1,5,2,0,0,100,24,0,29,0,0
CCOC(=O)N1CCC(n2cnc(-c3ccc(F)cc3)c2-c2ccnc(N)n2)CC1 [SB-219952],0,2,2,22,70,11,74,97.8,94.8,99.7
COC(=O)c1cccc(NC(=O)NC2CCN(c3ccnc(NCc4ccc(F)cc4)n3)CC2)c1 [GSK1379860],0,11,10,12,1,0,23,0,4,37
O=C(Nc1cccc(C(F)(F)F)c1)c1cccc(Oc2ccc3nccn3n2)c1,0,0,4,16,100,0,0,0,11,0
O=C(Nc1ccccc1)c1cccc(Oc2ccc3nccn3n2)c1,20,0,0,0,81,0,0,0,0,0
C[C@@H]1CNc2c(sc3ccc4nc(-c5ccc(O)cc5)ccc4c23)C(=O)N1,98.2,50,95.7,7,4,0,84,95.4,63,55
N#Cc1cccc(C(=O)NC2CCN(c3ccnc(Nc4ccc(F)cc4)n3)C2)c1 (stereo not drawn) [GSK1379708],0,0,1,2,1,24,1,0,17,1
CCn1c(-c2nonc2N)nc2cncc(CNC3CCNCC3)c21.Cl [SB-747651],17,7,56,0,10,0,19,0,26,21
Cc1nnc(-c2ccc3occ(-c4ccc(S(C)=O)cc4)c3n2)o1 (stereo not drawn),19,0,0,0,1,0,6,0,0,0
Cn1ccc2ncnc(Oc3ccc(NC(=O)Nc4cccc(C(F)(F)F)c4)c(Cl)c3)c21,1,0,0,18,99.5,15,0,0,0,0
NC(=O)Nc1sc(-c2ccc(F)cc2)cc1C(N)=O [GW789449],0,15,0,39,77,6,5,35,55,40
Cn1ccc2ncnc(Oc3ccc(NC(=O)Nc4cc(C(C)(C)C)on4)c(Cl)c3)c21,95.1,0,10,43,100,0,15,6,6,0
CN(c1cccc(CNc2nc(Nc3ccc4c(c3)CC(=O)N4)ncc2C(F)(F)F)c1)S(C)(=O)=O,26,16,47,31,15,0,0,0,7,18
CN1CCN(CCNc2nc3cc(Oc4ccc(NC(=O)Nc5cc(C(F)(F)F)ccc5F)cc4)ccc3[nH]2)CC1.Cl.Cl [GW768504],0,0,14,0,60,0,0,19,0,6
CC(=O)Nc1nc2cnc(Nc3cc(NC(=O)c4cccc(CC(C)(C)C#N)c4)ccc3C)nc2s1,0,0,7,28,99.7,7,11,31,6,0
COc1cc2nccc(Nc3ccc(Oc4ccccc4)cc3)c2cc1OC.Cl [GI261656],0,0,0,26,14,91.9,0,0,0,41
CN(c1ccc2c(c1)nc(NCc1ccc(F)cc1)n2C)c1ccnc(Nc2ccc(CS(C)(=O)=O)cc2)n1.Cl [GW813244],46,0,17,62,100,0,5,28,10,0
Cn1ccc2ncnc(Oc3ccc(NC(=O)Nc4ccnc(C(F)(F)F)c4)c(Cl)c3)c21,0,0,0,6,92.3,0,16,0,0,0
Cn1cc(-c2cccc3c(N)c(C(N)=O)nnc23)cn1,78,20,75,0,0,19,21,72,32,25
CC(C)c1nc(-c2cccc(NS(=O)(=O)c3ccccc3)c2)c(-c2ccnc(Nc3ccc4c(c3)CN(C)CC4)n2)s1 [GSK1649598],10,24,0,0,89,97.6,88,87,86,98.6
CCNCC(Cc1ccccc1)NC(=O)c1cc(Br)c(-c2ccnc3[nH]ccc23)s1.Cl.Cl (stereo not drawn) [GSK1383280],71,47,59,0,55,6,6,0,32,39
COC(=O)Nc1nc2cc(Oc3ccc(NC(=O)Nc4cc(C(F)(F)F)ccc4Cl)cc3)ccc2[nH]1.Cl [GW697465],0,13,43,47,99.6,0,9,0,69,39
